Assay [1] relates to Human papillomavirus type 1a protein E7 (residues 44-93). Put plainly: small molecules binding HPV E7 44-93 – biochemical, small-molecule microarray, residues 44-93, 635 nm fluorescence, primary screen (AID 1108).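 Further: E7 fragment applied at 1 µg/mL in TBST for 1 h at 4 C; score combines spot fluorescence with its signal to noise ratio.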 The conditions noted are these: fluorescence 635 nm, higher = more signal.
A short description of assay [2]: hepatitis C replication reporter changes, two-sided – Huh7 cells, luciferase reporter, HCV replication inhibitor project, primary screen (AID 1109).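 Further: huh7 hepatoma cells harbouring a luciferase neomycin HCV replicon reporter; luciferase luminescence as measure of HCV replicon replication; test concentration not given here.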 The conditions noted are these: Huh7 HCV replicon luciferase reporter, 48 h; higher = more signal. For orientation: In a reporter assay the amount or activity of a reporter protein is the signal.
In assay [3] the target is Left-right determination factor 2 (Homo sapiens) (UniProt O00292). The assay is described as follows: small molecules binding LEFTY2 protein – biochemical, small-molecule microarray, 635 nm fluorescence scan, primary screen (AID 1110). To be noted: higher = more signal.
Left-right determination factor 2 (Homo sapiens), sequence (O00292 whole entry, looked up): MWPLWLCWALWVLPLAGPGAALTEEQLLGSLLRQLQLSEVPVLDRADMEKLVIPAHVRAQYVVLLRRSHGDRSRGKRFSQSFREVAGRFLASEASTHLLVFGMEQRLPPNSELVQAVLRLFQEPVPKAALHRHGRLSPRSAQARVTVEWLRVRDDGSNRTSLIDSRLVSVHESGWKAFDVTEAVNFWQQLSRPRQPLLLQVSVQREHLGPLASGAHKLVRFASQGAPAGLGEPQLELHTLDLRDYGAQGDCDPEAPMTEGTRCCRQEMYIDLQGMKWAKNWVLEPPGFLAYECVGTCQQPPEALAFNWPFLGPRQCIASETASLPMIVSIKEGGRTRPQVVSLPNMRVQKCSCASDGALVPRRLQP
For assay [4], the target named is Calmodulin-1 (Homo sapiens) (UniProt P0DP23). Put plainly: small molecules binding calmodulin-1 with EGTA – biochemical, small-molecule microarray, Cy5-labelled CALM1, profiling panel (AID 1111).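 Further: labelled calmodulin applied in Tris saline Tween buffer holding calcium plus EGTA and DTT.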 To be noted: Cy5-CALM1 binding fluorescence, higher = more signal.
For assay [5] the target is unchanged. The assay is described as follows: small molecules binding Ca-loaded calmodulin-1 – biochemical, small-molecule microarray, Cy5-labelled CALM1, plus calcium, artefact control for SMM control-protein annotation, profiling panel (AID 1112).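 Further: score merges spot fluorescence with signal to noise from triplicate slides.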 The conditions noted are these: Cy5-CALM1 binding fluorescence, higher = more signal.
Assay [6] is described as follows: probe aWnt5a binding to arrayed compounds – biochemical, biotinylated probe, 635/667 nm fluorescence, primary screen (AID 1113).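 Further: score merges 667 nm fluorescence intensity with signal-to-noise per printed feature.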 The conditions noted are these: small-molecule microarray, higher = more signal.
A short description of assay [7]: probe aShh binding to arrayed compounds – biochemical, biotinylated probe, 635/667 nm fluorescence, primary screen (AID 1114).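 Further: probe is biotin-labelled aShh protein from a stem cell growth factor screen; measures binding of labelled protein to compounds printed on the slide; score merges feature fluorescence at 667 nm with signal-to-noise.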 The conditions noted are these: small-molecule microarray, higher = more signal.
The nature of assay [8]: probe aNog binding to arrayed compounds – biochemical, biotinylated probe, 635/667 nm fluorescence, primary screen (AID 1115).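 Further: probe is biotinylated aNog protein used at 0.15 µg/mL for 1 h at 4 C; z-score combines 667 nm fluorescence of each spot with its signal to noise.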 To be noted: small-molecule microarray, higher = more signal.
The target of assay [9] is Torsin-1A-interacting protein 1 (Homo sapiens) (UniProt Q5JTV8). The assay is described as follows: compound microarray binding of lysate hLAP1 – cell lysate, small-molecule microarray, COS7 lysate, 635/667 nm fluorescence, primary screen (AID 1116). To be noted: 635 nm fluorescence, higher = more signal.
Torsin-1A-interacting protein 1 (Homo sapiens), sequence (Q5JTV8 whole entry, looked up): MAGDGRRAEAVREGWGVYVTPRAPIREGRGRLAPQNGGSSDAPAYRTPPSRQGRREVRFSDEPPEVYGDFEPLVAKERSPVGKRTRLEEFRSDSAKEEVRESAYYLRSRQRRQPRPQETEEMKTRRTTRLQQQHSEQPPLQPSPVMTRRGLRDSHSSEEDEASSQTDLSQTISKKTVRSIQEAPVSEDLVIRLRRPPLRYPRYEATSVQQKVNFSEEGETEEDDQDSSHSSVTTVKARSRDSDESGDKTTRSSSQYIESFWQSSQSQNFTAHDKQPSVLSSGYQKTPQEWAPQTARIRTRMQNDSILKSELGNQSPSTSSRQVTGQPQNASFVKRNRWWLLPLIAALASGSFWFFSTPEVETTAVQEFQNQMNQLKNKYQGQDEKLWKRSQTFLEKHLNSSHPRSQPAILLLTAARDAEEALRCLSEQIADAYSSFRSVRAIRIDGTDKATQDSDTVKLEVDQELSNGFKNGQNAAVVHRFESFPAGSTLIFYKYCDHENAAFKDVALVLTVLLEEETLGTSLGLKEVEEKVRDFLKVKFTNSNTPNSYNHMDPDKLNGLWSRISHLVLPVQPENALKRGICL
Assay [10] addresses Alpha-bungarotoxin (Bungarus multicinctus) (UniProt P60615). Put plainly: compounds binding labelled alpha-BTX control protein – biochemical, small-molecule microarray, Alexa647 label, 635/667 nm fluorescence, artefact control for SMM control protein annotation, profiling panel (AID 1117). To be noted: alpha-BTX-A647 binding fluorescence, higher = more signal.

SMILES strings stand for the structures.

For 18 compounds, composite z-score and z-score results are on record in PubChem BioAssay.

Alpha-bungarotoxin (Bungarus multicinctus), sequence (P60615 whole entry, looked up): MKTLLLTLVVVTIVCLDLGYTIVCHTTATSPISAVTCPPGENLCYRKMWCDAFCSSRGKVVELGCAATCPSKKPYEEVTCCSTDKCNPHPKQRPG

For `CC(CCN1CCCCc2nc(C)c(C)cc21)=NO[C@H](C)c1cn([C@H](CO)Cc2ccccc2)nn1`, the composite z-score is 0.0596 in assay [1]; 0.708 in [3]; -0.418 in assay [4]; -0.763 in assay [5]; 0.103 in assay [6]; 0.163 in assay [7]. Further, the composite z-score is -0.208 in [8], 0.488 in assay [9] and -0.276 in assay [10]. Moreover, the z-score in assay [2] is -1.13.

Consider `Cc1cc2c(nc1C)CCCCN2CC(C)ON=C[C@@H](C)[C@H](OCc1ccccc1)C(C)C` (stereo not given in full), for which the composite z-score in [1] is -0.683; in assay [3], -0.684; in assay [4], -1.4; in assay [5], -0.987; in [6] it was -0.224; in assay [7] it was -0.214. Further, the composite z-score was -0.415 in assay [8], -1.16 in [9] and -0.916 in assay [10]. Moreover, in assay [2], the z-score was -3.07.

With `O=C1[C@H]2[C@H]3[C@H](O)[C@H](O)CC(=NOCc4ccccc4)[C@H]3CC[C@H]2C(=O)N1Cc1ccc2c(c1)OCO2`, the composite z-score is -0.249 in assay [1]; 0.621 in assay [3]; -0.208 in assay [4]; -0.444 in assay [5]; -0.091 in [6]; -0.0553 in assay [7]. For the same compound, the composite z-score is -0.243 in [8], 0.336 in [9] and 0.413 in [10]. The compound also yielded a z-score in assay [2] of -0.188.

As for `CCOC(=O)[C@H](Cc1ccccc1)NC(=O)OC1CC(CCC2CC(CC)=NO2)OC2(CCCC(COC(=O)NCCC(C)C)O2)C1` (stereo not given in full), the composite z-score in [1] was 0.836; in [3] it was 0.0791; in assay [4] it was 0.426; in assay [5], 0.0002; in assay [6], 0.0292; in assay [7], -0.195. Further, the composite z-score in [8] amounted to 0.152; in assay [9] it was 0.309; in assay [10] it was 0.426. In assay [2], the z-score is -1.39.

As to `CO[C@@H]1COC(=O)CC=C[C@H](C)[C@H](OC)COC(=O)[C@H](C)NC(=O)CC=C[C@H]1C`, the composite z-score in assay [1] is -0.724; in assay [3] it was 0.965; in assay [4], -0.981; in assay [5], -2.34; in [6], -0.0145; in assay [7], 0.479. Moreover, the values for the composite z-score in [8], in assay [9] and in [10] were -0.368, -0.242 and -0.592, respectively. Further, in assay [2], the z-score was 1.39.

Consider `CC(C)CON=C1C[C@@H](O)[C@@H](O)[C@@H]2[C@@H]3C(=O)N(C4CCCCC4)C(=O)[C@@H]3CC[C@@H]12`, for which the composite z-score in assay [1] is -0.991; in assay [3], 0.0528; in assay [4] it was -0.333; in assay [5] it was -0.558; in assay [6], -0.178; in assay [7], -0.279. Moreover, the composite z-score was -0.417 in [8], 0.136 in assay [9] and 0.673 in assay [10]. In assay [2], this compound gave a z-score of -1.6.

As to `COc1ccc(O[C@H]2C=C[C@@H](c3ccccc3)O[C@@H]2CON=C(C)CCN2CCc3nc(-c4ccccc4)c(-c4ccccc4)cc3C2)cc1`, the composite z-score was -0.797 in assay [1]; -0.417 in assay [3]; 0.387 in [4]; -0.0427 in assay [5]; -0.169 in [6]; -0.123 in assay [7]. Also, the composite z-score in assay [8] is -0.198; in [9] it was 0.173; in assay [10], 0.67. Moreover, in assay [2], the z-score is -3.38.

For the compound `O=C1C[C@@H](O)[C@@H](O)[C@@H]2[C@@H]3C(=O)N(Cc4ccc5c(c4)OCO5)C(=O)[C@@H]3CC[C@H]12`, the composite z-score in assay [1] was 0.508; in assay [3] it was 0.632; in assay [4] it was -0.0373; in [5] it was -0.646; in [6], -0.208; in assay [7], 0.0121. Also, the composite z-score in assay [8] was -0.0502; in assay [9] it was 0.346; in [10], -0.109. This compound came in with a z-score in assay [2] of -0.194.

Regarding `CCCNC(=O)OC[C@H]1O[C@H](CCON=C(C)CCN2CCc3nc(CC)c(CC)cc3C2)C=C[C@@H]1Oc1ccc(OC)cc1`, the composite z-score in assay [1] is -0.263; in [3], 0.223; in assay [4] it was -0.254; in assay [5], -0.875; in assay [6], -0.034; in [7], -0.154. Also, the composite z-score in assay [8] was -0.4; in assay [9], 0.345; in [10], 0.381. This compound displayed a z-score in assay [2] of -3.27.

Turning to `CO[C@@H]1C=CCC(=O)N2CCC[C@H]2C(=O)OC[C@@H](C)C(=O)OC[C@H]1C`, the composite z-score in [1] was -0.291; in [3], 0.837; in [4] it was -0.759; in assay [5], -1.02; in assay [6] it was -0.0896; in assay [7], -0.0362. Further, the composite z-score in [8] is -0.246; in assay [9], -0.0837; in assay [10] it was -0.276. The same compound showed a z-score in assay [2] of 0.189.

Take `CC(C)CON=C1C[C@@H](O)[C@@H](O)[C@@H]2[C@@H]3C(=O)N(C(C)(C)C)C(=O)[C@@H]3CC[C@H]12`: the composite z-score is 1.05 in assay [1]; -0.23 in [3]; -0.302 in assay [4]; 0.412 in assay [5]; -0.124 in assay [6]; -0.262 in [7]. The composite z-score is 0.0589 in [8], 0.274 in assay [9] and 1.5 in assay [10]. This compound also registered a z-score in assay [2] of -0.451.

Consider `C=CC[C@@H]1C=C[C@H](ON=C(C)CCC(=O)OC[C@H]2O[C@H](c3ccccc3)C=C[C@@H]2Oc2ccc(OC)cc2)[C@@H](CO)O1`, for which the composite z-score in assay [1] was -0.0821; in assay [3] it was -0.189; in [4] it was -0.725; in assay [5], -0.878; in assay [6] it was -0.152; in assay [7], -0.221. In addition, the composite z-score in assay [8] is -0.158; in [9], 0.106; in [10] it was -0.55. This compound also had a z-score in assay [2] of -1.54.

With `CC(C)[C@@H](OCc1ccccc1)[C@H](C)C=NOC[C@@H](O)COCc1ccco1`, the composite z-score was -0.549 in assay [1]; -1.05 in assay [3]; -1.71 in assay [4]; -1.81 in assay [5]; -0.204 in assay [6]; -0.37 in assay [7]. The composite z-score is -0.577 in [8], -1.05 in assay [9] and -0.0069 in [10]. Besides, in assay [2], the z-score is -2.38.

For `CCOC(=O)[C@H](CC(C)C)NC(=O)CCC1CC(OC(=O)NCc2cccc3ccccc23)CC2(CCCC(COC(=O)NCCC(C)C)O2)O1` (stereo not given in full), the composite z-score in assay [1] is 0.15; in assay [3], 0.443; in assay [4], 0.18; in [5], -0.703; in [6], -0.0529; in assay [7], -0.182. The figures for the composite z-score in [8], in assay [9] and in assay [10] were -0.32, 0.165 and 0.503, respectively. The same compound had a z-score in assay [2] of 0.502.

As for `O=c1n(-c2ccccc2)c(=O)n2n1CC[C@@H]1C(=NOCc3ccccc3)[C@H]3O[C@H]3[C@@H](O)[C@@H]12`, the composite z-score is 0.0398 in assay [1]; 0.582 in [3]; -0.608 in assay [4]; -0.879 in [5]; -0.164 in assay [6]; -0.0035 in assay [7]. Besides, the results for the composite z-score in assay [8], in assay [9] and in [10] were -0.113, 0.0741 and 1.55, respectively. The compound also came in with a z-score in assay [2] of -2.05.

In the case of `COC(=O)CC=C[C@@H](C)[C@@H](C=NOC[C@H]1O[C@H](c2ccccc2)C=C[C@@H]1Oc1ccc(OC)cc1)OC`, the composite z-score in assay [1] was -0.585; in [3], -0.255; in assay [4], -1.15; in assay [5], -1.27; in assay [6], -0.106; in assay [7] it was -0.243. Also, the composite z-score in assay [8] is -0.44; in [9] it was -0.37; in assay [10] it was -0.262. In addition, the z-score in assay [2] is -1.7.

Turning to `CC(C)=CCCC(C)=CCON=C1C[C@@H](O)[C@@H](O)[C@@H]2[C@@H]3C(=O)N(C4CCCCC4)C(=O)[C@@H]3CC[C@@H]12`, the composite z-score in [1] was 0.0997; in [3], 0.464; in [4] it was -0.403; in [5], -1.15; in assay [6], -0.128; in assay [7], -0.209. The composite z-score in assay [8] was -0.261; in assay [9] it was 0.259; in assay [10], -0.0585. The same compound came in with a z-score in assay [2] of -0.471.

For the compound `C#CCCCON=C1C[C@@H](O)[C@@H](O)[C@@H]2[C@@H]3C(=O)N(C(C)(C)C)C(=O)[C@@H]3CC[C@@H]12`, the composite z-score in assay [1] was 0.0592; in assay [3], -0.442; in assay [4] it was -0.389; in assay [5], -0.165; in assay [6] it was -0.0721; in [7] it was -0.338. Moreover, the composite z-score in assay [8] was 0.305; in assay [9], 0.805; in assay [10], 0.323. Also, the z-score in assay [2] stood at 1.17.
